High-throughput results: PubChem, several laboratories
The list is not random: actives were taken first. Their share in the collection is about 4.1%.
EBV LMP1 NFkB – Epstein-Barr LMP1 NF-kappaB reporter inhibition; LMP1-induced NF-kappaB luciferase reporter cells, luminescence; inhibition, % at 12.5 µM; 0.69% of 350,000 active; in the data active means inhibition above about 41%; inconclusive means no clear call, values can overlap the other calls
Shn3 inh set2 – reduces Shn3 3'UTR luciferase signal in osteoblasts. AID 588674. Clone20 osteoblast Shn3 3'UTR firefly luciferase, 24 h. 0.52% of 360,000 active. inhibition, % at 12.5 µM;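 active means mean inhibition of at least 75% with every replicate also reaching 75%; inconclusive means mean inhibition at least 75% but some replicate below; inactive means mean inhibition below 75%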
Peg3 promoter – Peg3 promoter activity inhibition; inhibition, % at 20 µM; 1.7% of 360,000 active; HeLa PEG-Prom luciferase reporter, luminescence, overnight; AID 588405;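 active means inhibition of at least 50% at 20 µM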
TWEAK-Fn14 inh – blocks TWEAK-Fn14 interaction in a reporter cell assay. TWEAK-stimulated Fn14 reporter cells, luciferase luminescence, 8 h. inhibition, % at 10 µM. 2% of 360,000 active; in the data active means inhibition above about 50%
TRPM1 prom inh – inhibitors of MITF-driven TRPM1 promoter in melanoma cells. SK-MEL-5 TRPM1 promoter luciferase, 24 h. inhibition, % at 12.5 µM. 0.83% of 330,000 active;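 active means mean inhibition across replicates of 60% or more, whatever share of single replicates reaches that level; inconclusive means some that reach 60%, reason not given; inactive means mean inhibition across replicates below 60%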
TROY NFkB inh – inhibitors of TROY-dependent NF-kB signaling. Q293 LMP1-TROYcd NF-kB luciferase reporter, 4 h. inhibition, % at 10 µM. 0.98% of 360,000 active. AID 1347056;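 active means compounds whose plate-normalised and pattern-corrected inhibition of the luciferase reporter signal at the single screening dose is 50% or more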
Each line names hits and unclear results; the compound was inactive in the other large screens.

O=C(NCc1ccco1)c1ccccc1NS(=O)(=O)c1ccc(Cl)s1	none
CCOC(=O)c1c(C)n(C)c2ccc(OC)c(NC(=O)CCN3CCC(Cc4ccccc4)CC3)c12	none
O=C(CSc1nc2ccccc2s1)NCc1ccc2c(c1)OCO2	TWEAK-Fn14 inh 62.0
N#C/C(=N\Nc1ccc(S(=O)(=O)N2CCCCCC2)cc1)C(N)=S	TWEAK-Fn14 inh 68
O=C(CSc1nc2ncc(Br)cc2[nH]1)Nc1ccccc1-c1ccccc1	Peg3 promoter 53
Cc1ccc(C(=O)Nc2nnc(-c3ccc(C(C)(C)C)cc3)s2)cc1	EBV LMP1 NFkB 57
O=C(O)CSc1nnc(-c2ccc(Cl)cc2Cl)n1-c1ccc(Cl)cc1	none
Cc1ccccc1NS(=O)(=O)c1cc(C(=O)Nc2cccc([N+](=O)[O-])c2)ccc1C	TWEAK-Fn14 inh 67, TROY NFkB inh 59
COc1ccccc1NS(=O)(=O)c1ccc(O)c(NC(=S)NCC2CCCO2)c1 (centres undefined)	none
CCN(CC)c1ccc2c(Cl)c(Br)c(=O)oc2c1	Shn3 inh set2 98, Peg3 promoter 104, TWEAK-Fn14 inh 85
Cc1cc(N2CCC(C(=O)NCC3CC3)CC2)nc(-c2ccccc2)n1	TWEAK-Fn14 inh 78.0
O=C(C/C=N/OCc1c(Cl)cccc1Cl)c1cnc(-c2ccccc2)s1	TROY NFkB inh 54
CC(C)c1ccc(/C=N/NC(=O)CCNC(=O)c2ccccc2)cc1	none
O=C(Cn1nc(Cc2ccncc2)c2ccccc2c1=O)N1CCN(C(=O)c2ccco2)CC1	none
O=C1C(=O)N(c2nccs2)C(c2ccccc2F)/C1=C(\O)c1ccc2c(c1)OCCO2 (centres undefined)	none
COc1ccc(NC(=O)N2C3CCCC2CC(NC(=O)C2CC2)C3)cc1 (centres undefined)	TWEAK-Fn14 inh 77.0
COc1ccc(C2(C(=O)Nc3ccccc3)CCOCC2)cc1	TWEAK-Fn14 inh 67.1
Cc1nc2ccc(NC(=O)c3ccc(S(=O)(=O)N(C)c4ccccc4)cc3)cc2s1	Peg3 promoter 67, TWEAK-Fn14 inh 58, TROY NFkB inh 56
Cc1cc(Nc2ccccc2)nc(N2CCOCC2)n1	none
CCN(CC(=O)Nc1ccc(NC(C)=O)cc1)C(=O)CN1C(=O)NC(C)(c2ccc3ccccc3c2)C1=O (centres undefined)	none
c1ccc(Nc2nc3ccccc3n3cnnc23)cc1	none
CCc1ccc(NC(=S)N2CCN(c3cccc(OC)c3)CC2)cc1	none
CS(=O)(=O)c1ccc(C(=O)OCC(=O)NC(=O)C2CCCCC2)cc1[N+](=O)[O-]	Peg3 promoter 98, TWEAK-Fn14 inh 73, TRPM1 prom inh 67, TROY NFkB inh 51
Cc1ccc(Nc2nc3nonc3[nH]c2=O)cc1C	none
COc1ccc(OCCC(=O)Nc2nccs2)cc1	none
CCN(CC)C(=O)C1=C(C)N(Cc2ccc(OC)cc2)C(=O)C(CC(=O)NC2CC2)C1 (centres undefined)	none (no result: TRPM1 prom inh)
CN(CCO)c1cc(Sc2nc3ccccc3s2)c2nonc2c1[N+](=O)[O-]	Shn3 inh set2 87, Peg3 promoter 104, TRPM1 prom inh 91
O=C1c2ccccc2C(=O)N1CCCCN(C(=O)c1ccco1)c1ccc(Cl)cc1	none
C=CCn1c(SCC(=O)N2CC(=O)Nc3ccccc32)nc2scc(-c3cccs3)c2c1=O	TWEAK-Fn14 inh 52
S=c1[nH]nc(COc2ccccc2)n1/N=C/C(Cl)=C/c1ccccc1	none
Nc1nc(Nc2ccccc2)nc2ccccc12	none
COc1cccc(CC(=O)N[C@@H](CCSC)c2nc3ccccc3[nH]2)c1	none
O=C1c2ccccc2C(Nc2ccc3c(c2)OCCO3)N1c1ccccn1 (centres undefined)	TWEAK-Fn14 inh 63
CCc1ccc(C(O)c2ncc(-c3ccccc3OC)[nH]2)cc1 (centres undefined)	none (no result: EBV LMP1 NFkB, TRPM1 prom inh)
O=C(CSc1nc2ccccc2o1)Nc1ccc(N2CCOCC2)c(Cl)c1	TROY NFkB inh 52.2
CCc1ccc(S(=O)(=O)/N=C2\C=C(Nc3ccc(C(=O)O)cc3)C(=O)c3ccccc32)cc1	TWEAK-Fn14 inh 96
Cc1nc(C)c(C(=O)NNC(=O)c2ccc(Br)cc2)s1	none
Clc1cc(Br)ccc1OCCOCCN1CCOCC1	none
COc1ccc(C(=O)Nn2c(SCC(=O)NCc3ccco3)nc3ccccc3c2=O)cc1	EBV LMP1 NFkB 50, TWEAK-Fn14 inh 88, TROY NFkB inh 80
O=[N+]([O-])c1ccc(N/N=C/c2cccc(O)c2)cc1	TROY NFkB inh 51
CCOC(=O)c1c(C)nn(-c2ccc(NC(=O)/C=C/C(=O)O)cc2)c1C	TWEAK-Fn14 inh 61 (no result: Shn3 inh set2)
COC(=O)c1ccc(CSc2nnc(-c3ccncc3)n2Cc2ccccc2)o1	none
Cc1cc(C)n(-c2nc(SCCN(C)C)c3c4c(sc3n2)COC(C)(C)C4)n1	Peg3 promoter 54
COc1ccccc1CCC(=O)NNC(=O)Cn1nc(C)cc1C	none (no result: TRPM1 prom inh)
CN(C)c1ccc(Sc2ccc3nc(N)nc(N)c3c2)cc1	Peg3 promoter 105 (no result: TRPM1 prom inh)
O=C(CCCN1C(=O)/C(=C\c2ccccc2)SC1=S)N1CCOCC1	none
CCOC(=O)NCc1ccccc1	EBV LMP1 NFkB 84.2
CN(CCCNS(=O)(=O)c1cccc2cccnc12)Cc1ccccc1	none
Cc1cc([N+](=O)[O-])ccc1-c1ccc(/C=N/NC(=O)c2ccc(Br)o2)o1	Peg3 promoter 110.5
Cc1ccc(NC(=O)c2cc(C(C)(C)C)nn2Cc2ccccc2)cc1	none
Nc1c(N2CCOCC2)cc(Cl)c2nonc12	none
O=C(Nc1nc2ccccc2s1)C1CCN(S(=O)(=O)c2cc([N+](=O)[O-])ccc2Cl)CC1	TWEAK-Fn14 inh 83.7
Cc1nc2ccc(NC(=O)CSc3ccccc3)cc2s1	none
N#Cc1c(NC(=O)CSc2ncn[nH]2)sc2c1CCCC2	TWEAK-Fn14 inh 81, TRPM1 prom inh 73
Cc1ccc(Nc2nc(NCCO)c3ccccc3n2)cc1C	Peg3 promoter 53.9
CCN(CC)C(=O)C1CCCN(c2ncnc3c2cnn3-c2ccc(Cl)cc2)C1 (centres undefined)	Peg3 promoter 56, TWEAK-Fn14 inh 71, TROY NFkB inh 63
CCCOc1ccc(C(=O)c2nc3c(n2O)CCCC3)cc1	none
COc1ccc(Sc2ccc(NC(=O)c3ccccc3Cl)cc2C#N)cc1	none
CN1CCN(C2=C(Cl)C(=O)c3ccccc3C2=O)CC1	Peg3 promoter 65, TRPM1 prom inh 100
CCCCCc1c2c(cc(O)c1C(=O)O)OC(=O)c1cc(C(=O)CCCC)c(OC)cc1O2	none
COc1ccc(COC(=O)C2=C(C)NC(=O)NC2c2ccc(F)cc2)cc1 (centres undefined)	TWEAK-Fn14 inh 53
Cc1cccc(NC(=O)c2ccc(Cl)c(S(=O)(=O)N3CCc4ccccc43)c2)n1	TWEAK-Fn14 inh 58
Cc1nn(-c2ccccn2)c(C)c1Oc1ccccc1O	none
c1ccc(-c2cn3nc(-c4ccccc4)sc3n2)cc1	TWEAK-Fn14 inh 86, TROY NFkB inh 61
Cc1noc2ncnc(Sc3ccc(Cl)cc3)c12	Peg3 promoter 102, TWEAK-Fn14 inh 65
O=S(=O)(Nc1cc(Cl)ccc1-n1cncn1)c1cc(Br)ccc1Br	TROY NFkB inh 58
CC(C)n1ncc2c(C(=O)Nc3ccccc3SCC(N)=O)cc(C3CC3)nc21	none (no result: TRPM1 prom inh)
